In PubChem BioAssay (Tox21) one finds Potency and outcome data, which are given here for seven compounds.

Unmarked numbers belong to inactive results. Inconclusive results are not listed. Calls of active or inactive are those of the source. Unless noted, the call rests on the fitted dose curve.

Assay [1] can be described thus: Nuclear factor erythroid 2-related factor 2/antioxidant responsive element (Nrf2/ARE) small molecule agonists: luciferase reporter gene qHTS assay in human keratinocytes (AID 1919969). Further: nearly all actives have a fitted effect of over 35% in size. For orientation: Reporter assays use an easily measured gene product as a stand-in for the process of interest.
Assay [2] has as its target Gonadotropin-releasing hormone receptor (Homo sapiens) (UniProt P30968). In words: Human gonadotropin-releasing hormone receptor (GnRHR) small molecule agonists, calcium flux assay in GnRHR-HEK293 cells (AID 1920063). Further: nearly all actives have a fitted effect of over 35% in size. An outline of the steps: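 HEK293 cells stably expressing human GnRHR were plated 18 h at 37 °C, loaded with calcium dye 1 h at 37 °C, then given compound in agonist mode; fluorescence (Ex/Em 480/540) read kinetically for 3 min at 1 s intervals.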

In assay [3] the target is KiSS-1 receptor (Homo sapiens) (UniProt Q969F8). As to the kind of experiment: Human kisspeptin (KISS1R) small molecule agonists, calcium flux assay in KISS1R-HEK293 cells (AID 1920064; active means well fitted activation curve with a large enough effect in the repeat runs). An outline of the steps:
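HEK293 cells stably expressing human KISS1R were plated 18 h at 37 °C, loaded with calcium dye for 1 h at 37 °C, then given compound by pin tool. Fluorescence (Ex/Em 480/540) was read kinetically for 3 min.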
On the technique in general: A change in cytosolic calcium serves as a functional read-out for many receptors and channels.

The nature of assay [4]: G protein-coupled receptor (GPCR) small molecule agonists, calcium flux assay: HEK293 wild type cell line counter screen (AID 1920065). The gist of the method: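 Cells were plated and cultured 18 h at 37 C/5% CO2, then loaded with calcium dye for 1 h at 37 C. Compounds in DMSO were pin-transferred in agonist mode, and fluorescence (Ex/Em 480/540) was read kinetically for 3 min at 1 s intervals.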

Assay [5] can be described thus: p53 small molecule agonists, cell-based qHTS assay with human liver microsomes (AID 1963577).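 Further: p53 response element beta-lactamase reporter cells with liver microsomes plus NADPH.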 An outline of the steps:
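With metabolic activation: human liver microsomes (0.5 mg/mL final) plus NADPH (0.5 mg/mL final) added alongside compounds to p53RE-bla cells; 16 h 37 C exposure; beta-lactamase read by LiveBLAzer fluorescence.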

Assay [6] can be described thus: p53 small molecule agonists, cell-based qHTS assay with rat liver microsomes (AID 1963578). The gist of the method:
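Metabolic activation by rat liver microsomes and NADPH, each 0.5 mg/mL final, added right after compounds to p53RE-bla reporter cells (4,000/well, plated 5 h earlier). 16 h at 37 C, then LiveBLAzer substrate for 2 h at room temperature in the dark; fluorescence read-out.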
For orientation: In qHTS, concentration-response curves come from the screen itself.

Assay [7] can be described thus: p53 small molecule agonists, cell-based qHTS assay with human liver microsomes: qHTS cell viability counter screen (AID 1963579). Further: nearly all actives have a fitted effect of over 45% in size. An outline of the steps: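 Metabolic activation used human liver microsomes and NADPH, both 0.5 mg/mL final, over 16 hours at 37 C on p53RE-bla cells (4,000/well). Cytotoxicity measured by CellTiter-Glo luminescence, 30 min at room temperature.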

The nature of assay [8]: p53 small molecule agonists, cell-based qHTS assay with rat liver microsomes: qHTS cell viability counter screen (AID 1963580). Further: nearly all actives have a fitted effect of over 45% in size. The gist of the method: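 Viability is assessed in parallel with the p53 reporter read: HCT-116 p53RE-bla cells receive compounds plus rat microsomes and NADPH (0.5 mg/mL final apiece), incubate 16 h at 37 C, and then CellTiter-Glo luminescence is recorded.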

Assay [9] in a line: p53 small molecule agonists, cell-based qHTS assay (AID 1963582; active means well fitted activation curve with a large enough effect in the signal ratio in the repeat runs, not every such curve was filed as active; the % refers to the signal ratio). An outline of the steps: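 p53RE-bla beta-lactamase reporter cells rested 5 h at 37 C/5% CO2, then received compounds in DMSO by pin transfer and were incubated 16 h at 37 C. LiveBLAzer B/G FRET substrate was loaded for 2 h at room temperature before fluorescence reading.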
Assay [10] concerns the target 5-hydroxytryptamine receptor 2A (Homo sapiens) (UniProt P28223). In words: 5-hydroxytryptamine receptor 2A (HTR2A) small molecule antagonists, cell-based qHTS assay (AID 1963586). Further: nearly all actives have a fitted effect of over 45% in size. An outline of the steps: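 Antagonist-mode intracellular calcium assay: DOI (4 nM) added after 5 min compound pre-incubation at room temperature to dye-loaded HTR2A-CHO cells. Fluorescence followed for 3 min, sampled every second.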

Assay [11] shares this target. In words: 5-hydroxytryptamine receptor 2A (HTR2A) small molecule agonists, cell-based qHTS assay (AID 1963587). Further: nearly all actives have a fitted effect of over 30% in size. The gist of the method: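 CHO cells stably expressing human HTR2A, plated 18 h, loaded with calcium dye 1 h at 37 C. Agonist mode: compounds added and intracellular calcium fluorescence recorded kinetically for 2 min at 1 sec intervals.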
In assay [12] the target is Muscarinic acetylcholine receptor M1 (Homo sapiens) (UniProt P11229). In words: Cholinergic receptor muscarinic 1 (CHRM1) small molecule antagonists, cell-based qHTS assay (AID 1963588). Further: nearly all actives have a fitted effect of over 40% in size. Further: potency means the concentration at half of the fitted maximal effect. An outline of the steps:
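CHRM1-CHO calcium-flux assay, antagonist mode. Cells were seeded 18 h, dye-loaded 1 h at 37 C and given compound for 5 min at RT, then acetylcholine was added at 50nM. FDSS fluorescence was read 3 min; 15 concentrations, three runs.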

Assay [13] shares this target. As to the kind of experiment: Cholinergic receptor muscarinic 1 (CHRM1) small molecule agonists, cell-based qHTS assay (AID 1963589). Further: nearly all actives have a fitted effect of over 35% in size. An outline of the steps:
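CHO cells stably expressing human CHRM1, seeded 18 h at 37 C/5% CO2, dye-loaded 1 h at 37 C, then given compound in agonist mode; intracellular calcium fluorescence read kinetically at 1 s intervals. Fifteen concentrations, three independent runs.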

The nature of assay [14]: cAMP Responsive Elements (CRE) small molecule agonists, cell-based qHTS assay (AID 1963590). An outline of the steps: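 CRE-bla HEK 293T cells in DMEM with 10% dialyzed FBS, NEAA, pyruvate and 25 mM HEPES were plated 18 h at 37 C/5% CO2, then exposed to compounds in DMSO for 3 h before LiveBLAzer B/G FRET substrate addition.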
Assay [15] deals with Beta-2 adrenergic receptor (Homo sapiens) (UniProt P07550). As to the kind of experiment: Adrenergic beta2 receptor (ADRB2) small molecule antagonists, cell-based qHTS assay (AID 1963592). Further: series mostly up to about 92 µM; nearly all actives have a fitted effect of over 50% in size. The gist of the method: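 Cells (CHO, stable ADRB2 overexpression) incubated 18-20hr at 37C; compounds added from DMSO; agonist mix (1nM isoproterenol, 100uM IBMX, 25uM Ro-20-1724) added; 0.5hr RT; d2-cAMP and anti-cAMP-cryptate added; 1hr RT; 665/615 nm read.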

Assay [16] concerns the target D(2) dopamine receptor (Homo sapiens) (UniProt P14416). In words: Dopamine D2 receptor (DRD2) small molecule agonists, cell-based qHTS assay (AID 1963594). Further: nearly all actives have a fitted effect of over 35% in size. An outline of the steps: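 HEK293 cells stably expressing human DRD2, pre-treated with PDE inhibitor Ro20-1724 (0.1 mM final) and compound 10 min at room temperature, then stimulated with NKH477 (200nM […]) for 30 min. cAMP read by HTRF (665/620 nm).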

For assay [17] the target is unchanged. As to the kind of experiment: Dopamine D2 receptor (DRD2) small molecule antagonists, cell-based qHTS assay (AID 1963595; active means well fitted inhibition curve with a large enough effect in the signal ratio in the repeat runs, with a control signal flat; the % refers to the signal ratio). The gist of the method: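 Human DRD2 antagonist qHTS measuring cAMP by HTRF. The cells are exposed to compound for 10 min, then to NKH477 (200 nM) and quinpirole (12 nM) for 30 min at RT, with Ro20-1724 (0.1 mM) present throughout.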
Assay [18] is described as follows: p53 small molecule agonists, cell-based qHTS assay: qHTS cell viability counter screen (AID 1963581). Further: nearly all actives have a fitted effect of over 45% in size. An outline of the steps:
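p53RE-bla HCT-116 cells were exposed to compounds for 16 h at 37 C; after the beta-lactamase FRET read in the same wells, CellTiter-Glo was added and luminescence (intracellular ATP) read after 30 min at room temperature.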

The nature of assay [19]: cAMP Responsive Elements (CRE) small molecule antagonists, cell-based qHTS assay (AID 1963591; active means well fitted inhibition curve with a large enough effect in the signal ratio in the repeat runs, not every such curve was filed as active; the % refers to the signal ratio). An outline of the steps: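 CRE-bla HEK293T cells were plated 18 h at 37 °C/5% CO2, pinned with compound in DMSO, then stimulated with NKH477 at 0.25 uM final for 3 h. LiveBLAzer B/G FRET substrate was added and plates incubated 2 h at room temperature.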
In assay [20] the target is Beta-2 adrenergic receptor (Homo sapiens) (UniProt P07550). As to the kind of experiment: Adrenergic beta2 receptor (ADRB2) small molecule agonists, cell-based qHTS assay (AID 1963593).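 Further: CHO cells stably overexpressing human ADRB2.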 The gist of the method: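 CHO cells stably over-expressing ADRB2 were plated overnight at 37C, then dosed with compounds plus a stimulation mix containing 100uM IBMX and 25uM Ro-20-1724 for 0.5hr at room temperature. cAMP was measured by HTRF competition, 1hr.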

Chain of 5-hydroxytryptamine receptor 2A (Homo sapiens) (P28223 whole entry, looked up): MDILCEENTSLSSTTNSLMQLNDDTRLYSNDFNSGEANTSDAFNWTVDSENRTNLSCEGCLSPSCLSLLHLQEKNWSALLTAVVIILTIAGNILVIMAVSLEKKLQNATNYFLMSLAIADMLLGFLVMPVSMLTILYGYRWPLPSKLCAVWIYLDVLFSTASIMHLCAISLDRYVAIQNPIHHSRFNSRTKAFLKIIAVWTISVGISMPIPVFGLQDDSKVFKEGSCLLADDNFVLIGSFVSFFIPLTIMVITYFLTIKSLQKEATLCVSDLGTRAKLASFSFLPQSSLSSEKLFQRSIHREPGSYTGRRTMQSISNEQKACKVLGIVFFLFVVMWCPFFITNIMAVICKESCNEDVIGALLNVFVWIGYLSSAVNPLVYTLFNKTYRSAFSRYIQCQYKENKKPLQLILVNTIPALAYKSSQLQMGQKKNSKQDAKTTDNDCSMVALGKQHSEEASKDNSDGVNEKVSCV
Chain of D(2) dopamine receptor (Homo sapiens) (P14416 whole entry, looked up): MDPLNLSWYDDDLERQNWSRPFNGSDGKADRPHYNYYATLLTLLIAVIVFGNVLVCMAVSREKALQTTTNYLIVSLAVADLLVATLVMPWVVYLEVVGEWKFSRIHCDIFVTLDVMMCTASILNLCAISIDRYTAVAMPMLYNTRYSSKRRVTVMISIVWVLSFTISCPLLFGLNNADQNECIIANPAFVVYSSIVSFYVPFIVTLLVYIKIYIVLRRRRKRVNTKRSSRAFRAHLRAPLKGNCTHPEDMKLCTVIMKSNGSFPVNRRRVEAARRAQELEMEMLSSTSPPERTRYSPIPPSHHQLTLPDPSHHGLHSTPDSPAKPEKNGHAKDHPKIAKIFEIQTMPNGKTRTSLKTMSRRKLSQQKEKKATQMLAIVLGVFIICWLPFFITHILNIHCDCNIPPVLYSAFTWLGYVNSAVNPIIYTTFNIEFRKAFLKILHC
Chain of Gonadotropin-releasing hormone receptor (Homo sapiens) (P30968 whole entry, looked up): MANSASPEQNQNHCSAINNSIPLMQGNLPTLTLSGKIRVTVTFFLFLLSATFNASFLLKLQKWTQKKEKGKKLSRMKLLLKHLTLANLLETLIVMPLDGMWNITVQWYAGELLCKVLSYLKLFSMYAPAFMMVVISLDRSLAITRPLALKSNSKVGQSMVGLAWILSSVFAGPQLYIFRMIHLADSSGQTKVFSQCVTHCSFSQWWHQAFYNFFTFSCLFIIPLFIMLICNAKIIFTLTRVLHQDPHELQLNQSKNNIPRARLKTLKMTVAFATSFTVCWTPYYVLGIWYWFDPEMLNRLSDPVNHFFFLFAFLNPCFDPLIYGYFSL
Chain of Beta-2 adrenergic receptor (Homo sapiens) (P07550 whole entry, looked up): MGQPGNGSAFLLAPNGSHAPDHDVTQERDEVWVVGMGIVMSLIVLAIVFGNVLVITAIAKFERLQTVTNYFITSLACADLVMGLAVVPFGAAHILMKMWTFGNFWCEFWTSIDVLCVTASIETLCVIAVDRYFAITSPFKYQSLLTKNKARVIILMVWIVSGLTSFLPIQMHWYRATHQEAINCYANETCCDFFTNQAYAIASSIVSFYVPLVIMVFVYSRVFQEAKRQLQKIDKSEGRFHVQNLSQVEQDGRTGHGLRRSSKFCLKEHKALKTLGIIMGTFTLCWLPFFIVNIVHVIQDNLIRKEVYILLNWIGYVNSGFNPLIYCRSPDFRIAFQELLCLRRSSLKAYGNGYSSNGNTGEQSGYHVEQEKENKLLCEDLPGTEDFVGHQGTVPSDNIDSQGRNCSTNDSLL
Chain of Muscarinic acetylcholine receptor M1 (Homo sapiens) (P11229 whole entry, looked up): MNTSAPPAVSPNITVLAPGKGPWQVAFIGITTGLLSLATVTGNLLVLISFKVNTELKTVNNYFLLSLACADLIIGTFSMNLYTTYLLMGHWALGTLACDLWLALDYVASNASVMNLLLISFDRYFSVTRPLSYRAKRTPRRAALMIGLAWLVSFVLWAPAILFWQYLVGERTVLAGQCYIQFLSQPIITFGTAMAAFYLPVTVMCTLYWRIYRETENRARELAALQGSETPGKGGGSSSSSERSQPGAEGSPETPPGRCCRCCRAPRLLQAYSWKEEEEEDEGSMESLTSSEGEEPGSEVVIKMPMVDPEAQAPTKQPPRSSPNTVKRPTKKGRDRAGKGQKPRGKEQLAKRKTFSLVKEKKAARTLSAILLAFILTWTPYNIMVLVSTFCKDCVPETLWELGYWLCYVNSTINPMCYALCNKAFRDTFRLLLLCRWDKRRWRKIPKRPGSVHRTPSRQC
Chain of KiSS-1 receptor (Homo sapiens) (Q969F8 whole entry, looked up): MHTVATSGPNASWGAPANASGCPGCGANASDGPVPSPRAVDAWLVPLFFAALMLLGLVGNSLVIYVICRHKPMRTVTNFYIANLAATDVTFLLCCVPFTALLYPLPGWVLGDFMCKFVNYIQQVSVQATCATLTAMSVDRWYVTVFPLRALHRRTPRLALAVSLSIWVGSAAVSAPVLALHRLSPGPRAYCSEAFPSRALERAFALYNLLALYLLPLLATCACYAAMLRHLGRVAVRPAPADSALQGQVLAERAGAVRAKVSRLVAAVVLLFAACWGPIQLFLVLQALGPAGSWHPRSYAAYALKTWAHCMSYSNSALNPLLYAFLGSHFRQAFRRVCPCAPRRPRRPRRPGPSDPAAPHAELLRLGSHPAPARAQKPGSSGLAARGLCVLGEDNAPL

For the compound `COCCOCCOCCOC`, the Potency entry in assay [1], in [2], in assay [5], in [6], in assay [7] and in assay [8] was “inactive” in each case. The Potency result in assay [9], in [10], in assay [11], in [12], in [13] and in assay [14] was “inactive” in each case. The Potency entry in assay [15], in [16] and in assay [17] was “inactive” throughout. The outcome in assay [3] and in assay [4] was inactive.
Turning to `CCCCCCCCCCCCCCCC(=O)OC[C@H](O)[C@H]1OC(=O)C(O)=C1O`, the Potency entry in [1], in [2], in [5], in assay [6], in assay [7] and in [18] was “inactive” in each case. Besides, the Potency result in assay [10], in [11], in assay [12], in assay [13], in [14] and in [19] was “inactive” in each case. In addition, the Potency result in assay [15], in assay [16] and in assay [17] was “inactive” throughout. For the same compound, the outcome in assay [3] and in [4] was inactive.
On to `O=C(Cn1ccnc1[N+](=O)[O-])NCCO`, for which the Potency result in assay [1], in assay [2], in [5], in [6], in assay [7] and in assay [8] was “inactive” each time. The Potency result in [9], in [10], in [11], in assay [13], in assay [14] and in assay [19] was “inactive” throughout. The Potency result in [15], in assay [20], in assay [16] and in [17] was “inactive” in each case. In addition, the result in [3] and in assay [4] was inactive.
As for `c1ccc(C[P+](c2ccccc2)(c2ccccc2)c2ccccc2)cc1`, the Potency result in [1], in assay [2], in assay [5], in assay [6], in assay [7] and in assay [18] was “inactive” throughout. For the same compound, the Potency result in assay [10], in assay [11], in [13], in assay [15], in assay [20] and in assay [16] was “inactive” in each case. Also, in assay [17], the Potency result is “inactive”. Besides, the outcome in [3] and in [4] was inactive. Further, the Potency in [12] is 4.72 µM (active).
In the case of `ClC1=C(Cl)C1(Cl)Cl`, the Potency result in assay [1], in assay [2], in assay [5], in [6], in assay [7] and in assay [18] was “inactive” in each case. Further, the Potency result in assay [9], in assay [10], in assay [11], in assay [12], in assay [13] and in [14] was “inactive” throughout. In addition, the Potency result in assay [19], in [15], in assay [16] and in assay [17] was “inactive” each time. The outcome in [3] and in assay [4] was inactive.
Consider `C=Cc1ccccc1`, for which the Potency result in assay [1], in [2], in [5], in assay [6], in [7] and in [8] was “inactive” throughout. The Potency result in [10], in [11], in [12], in assay [13], in assay [14] and in assay [15] was “inactive” throughout. Further, the Potency entry in assay [16] and in [17] was “inactive” in each case. The result in assay [3] and in assay [4] was inactive.
As for `O=CN1CCCCC1`, the Potency entry in [1], in assay [2], in assay [5], in [6], in [8] and in [18] was “inactive” in each case. The Potency result in assay [9], in assay [10], in assay [11], in assay [12], in assay [13] and in assay [14] was “inactive” in each case. Besides, the Potency entry in assay [19], in assay [15], in assay [16] and in assay [17] was “inactive” throughout. The outcome in assay [3] and in [4] was inactive.
